{"source": "PubChem BioAssay (NCATS)", "note": "Records with an inconclusive call do not appear. Values without a mark were called inactive. Active and inactive are the calls of the source. The call rests on the fitted dose curve; in most records, active means well fitted inhibition curve with a large enough effect; inconclusive means small, poorly fitted or top-dose-only effect; inactive means no such curve, though single readings can be large or run the other way."}
{"molecular_target": "Cytochrome P450 3A4 (Homo sapiens) (UniProt P08684)", "sequence (P08684 whole entry, looked up)": "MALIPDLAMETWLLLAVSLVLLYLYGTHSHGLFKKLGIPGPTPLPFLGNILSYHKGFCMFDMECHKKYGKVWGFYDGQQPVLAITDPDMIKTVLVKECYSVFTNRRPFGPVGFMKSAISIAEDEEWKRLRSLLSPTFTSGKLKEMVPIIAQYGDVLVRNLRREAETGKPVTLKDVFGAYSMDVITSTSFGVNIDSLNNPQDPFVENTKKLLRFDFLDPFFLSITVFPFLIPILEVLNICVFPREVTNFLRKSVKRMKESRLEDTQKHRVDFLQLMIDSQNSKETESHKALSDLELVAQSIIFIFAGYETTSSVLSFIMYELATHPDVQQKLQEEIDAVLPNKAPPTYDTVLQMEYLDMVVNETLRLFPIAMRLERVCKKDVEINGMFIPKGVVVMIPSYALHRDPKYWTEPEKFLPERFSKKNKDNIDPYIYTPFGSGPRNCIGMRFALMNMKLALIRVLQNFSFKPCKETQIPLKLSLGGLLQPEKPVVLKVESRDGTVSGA", "experiment": "qHTS Assay for Inhibitors and Substrates of Cytochrome P450 3A4 (AID 884); further: nearly all actives have a fitted effect of over 50% in size; further: potency means the concentration at half of the fitted maximal effect; on activity change, negative = inhibition: on the % scale 0 is the no-effect control and ±100 the full control effect", "settings": "recombinant CYP3A4, Luciferin-PPXE luminescence; series mostly up to 57.1 µM; activity change, negative = inhibition: at the top concentration", "protocol": "NIH Molecular Libraries Screening Centers Network [MLSCN]\nNIH Chemical Genomics Center [NCGC]\nThe P450 gene superfamily is involved in the metabolism and clearance of xenobiotics. This assay used human CYP3A4 to measure the dealkylation of luciferin-6' phenylpiperazinylyl (Luciferin-PPXE; […]) to luciferin. The luciferin is then measured by luminescence after the addition of a luciferase detection reagent. Luciferin-PPXE concentration in the assay was equal to its KM for CYP3A4. Inhibitors and some substrates limit the production of luciferin, and decrease measured luminescence.\nNCGC Assay Protocol Summary:\nTwo uL of enzyme and substrate mix (final concentrations: 20nM CYP3A4, 25uM Luciferin-PPXE, 200mM KPO4) were dispensed into a white, solid bottom 1536-well microtiter plate. 23nL of compound was transferred by a pin tool. The plate was incubated at RT for 10 min. Two uL of an NADPH regeneration solution (Promega supplied reagent) was dispensed and the reaction was allowed to continue for 60 min at RT. Then the reaction was stopped by reconstituted luciferin detection buffer. After another 20 min of incubation the plate was read on the ViewLux (Perkin Elmer) at 60 sec exposure and 2x2 binning. This protocol was carried out with Promega-Glo reagents and further information can be found at http://www.promega.com/tbs/tb325/tb325.pdf. Data were normalized to the to AC100 inhibition (57 uM ketoconazole).\nKeywords: P450, CYP3A4, Luciferase, MLSMR, MLSCN, NIH Roadmap, qHTS, NCGC", "units": {"activity change, negative = inhibition": "%"}}
{"molecule": "CC1(C)SC2C(NC(=O)C(C(=O)O)c3ccccc3)C(=O)N2C1C(=O)O", "note": "(stereo not given)", "activity change, negative = inhibition": 0.622}
{"molecule": "COc1ccc(NC(=O)/C=C\\c2ccc(Cl)cc2)cc1", "Potency": "25.1 µM (active)"}
{"molecule": "COC(=O)[C@@]1(Cc2ccc(OC)cc2)[C@H]2c3cc(C(=O)N4CCCC4)n(Cc4cc(F)cc5c4OCOC5)c3C[C@H]2CN1C(=O)c1ccccc1", "Potency": "2.51 µM (active)"}
{"molecule": "COC(=O)[C@@]1(Cc2ccc(F)cc2)[C@H]2c3cc(C(=O)N(C)C)n(Cc4ccc(C)o4)c3C[C@H]2CN1C(=O)c1ccccc1", "Potency": "2.51 µM (active)"}
{"molecule": "COC(=O)N[C@H](c1ccccc1)[C@@]1(C)C[C@@H]1[C@@H](C)C(=O)Nc1ccc2ccccc2c1", "Potency": "0.199 µM (active)"}
{"molecule": "C=C1C(=O)C=C2CN(C(=O)c3ccccc3)[C@@](Cc3ccc(F)cc3)(C(=O)OC)[C@@H]12", "Potency": "7.94 µM (active)"}
{"molecule": "COC(=O)[C@@]1(Cc2ccccc2)[C@H]2c3cc(C(=O)N4CCCC4)n(C)c3C[C@H]2CN1C(=O)c1ccccc1", "Potency": "3.98 µM (active)"}
{"molecule": "COC(=O)[C@H]1C[C@@H]1[C@H](NC(=O)c1ccccc1)c1ccccc1", "activity change, negative = inhibition": 34.8}
{"molecule": "NC(=O)c1ncn(C2OC(CO)C(O)C2O)c1N", "note": "(stereo not given)", "activity change, negative = inhibition": -0.952}
{"molecule": "Nc1ncnc2c1ncn2[C@@H]1O[C@@H](COP(=O)(O)OP(=O)(O)OP(=O)(O)OP(=O)(O)OC[C@@H]2O[C@@H](n3cnc4c(N)ncnc43)[C@@H](O)[C@H]2O)[C@H](O)[C@@H]1O", "activity change, negative = inhibition": -15.3}
{"molecule": "CC1(C)C(=O)C(c2ccccc2)=C2CN3C(=O)N(CCc4ccccc4)C(=O)C3(Cc3ccc(C(F)(F)F)cc3)C=C21", "note": "(stereo not given)", "Potency": "2 µM (active)"}
{"molecule": "CCCC[C@H]1C[C@@H]1[C@@H]1N(P(=O)(c2ccccc2)c2ccccc2)[C@](CO)(c2ccccc2)CC12CC2", "Potency": "2 µM (active)"}
{"molecule": "COc1cc2oc(-c3ccccc3)cc(=O)c2cc1OC", "Potency": "15.8 µM (active)"}
{"molecule": "C[C@@H](C(=O)Nc1ccc2ccccc2c1)[C@H]1C[C@]1(C)[C@H](NS(=O)(=O)c1ccc2ccccc2c1)c1ccccc1", "Potency": "7.94 µM (active)"}
{"molecule": "C[C@@H](C(=O)Nc1ccc2ccccc2c1)[C@H]1C[C@]1(C)[C@H](NC(=O)c1cnccn1)c1ccccc1", "Potency": "0.631 µM (active)"}
{"molecule": "Cc1c(-c2ccccc2)oc2cc(O)ccc2c1=O", "Potency": "15.8 µM (active)"}
{"molecule": "O=C1C[C@H](c2ccccc2)Oc2cc(O)cc(O)c21", "Potency": "12.6 µM (active)"}
{"molecule": "CCCC[C@@H]1C[C@H]1C(NC(=O)Cc1ccccc1)c1ccc(Cl)cc1", "note": "(stereo not given in full)", "Potency": "2.51 µM (active)"}
{"molecule": "CCC[C@@H]1C[C@@]1(CCC)C(NC(=O)c1cccs1)c1ccc(Cl)cc1", "note": "(stereo not given in full)", "Potency": "6.31 µM (active)"}
{"molecule": "COC(=O)c1ccc(C23CC2(C(NP(=O)(c2ccccc2)c2ccccc2)c2ccccc2)C3)cc1", "note": "(stereo not given)", "Potency": "3.16 µM (active)"}
{"molecule": "O=Cc1ccc(Cl)c(Cl)c1", "activity change, negative = inhibition": -13.4}
{"molecule": "CCC/C=C(\\CCC)C(NC(=O)c1cccs1)c1ccc(C(F)(F)F)cc1", "note": "(stereo not given)", "Potency": "2.51 µM (active)"}
{"molecule": "Cc1cccc(O)c1C", "activity change, negative = inhibition": -11.4}
{"molecule": "COC(=O)[C@@]1(Cc2ccc(OC)cc2)[C@H]2c3cc(C(=O)N(C)C)[nH]c3C[C@H]2CN1C(=O)c1ccccc1", "Potency": "1.58 µM (active)"}
{"molecule": "COC(=O)[C@H](C)[C@H]1C[C@]1(C)[C@H](NC(=O)OCc1ccccc1)c1ccccc1", "Potency": "7.94 µM (active)"}
{"molecule": "COC(=O)[C@@]1(Cc2ccccc2)[C@H]2c3cc(C(=O)N4CCCC4)n(Cc4cccc5ccccc45)c3C[C@H]2CN1C(=O)c1ccccc1", "Potency": "1.58 µM (active)"}
{"molecule": "COc1cccc(-c2oc3ccccc3c(=O)c2O)c1", "Potency": "12.6 µM (active)"}
{"molecule": "COC(=O)[C@@]1(Cc2ccc(F)cc2)[C@H]2c3cc(C(=O)N4CCCC4)n(CCCNc4ncc(C(F)(F)F)cc4Cl)c3C[C@H]2CN1C(=O)c1ccccc1", "Potency": "2.51 µM (active)"}
{"molecule": "COC(=O)[C@@]1(Cc2ccc(F)cc2)[C@H]2c3cc(C(=O)N(C)C)n(Cc4ccc(C)c(F)c4F)c3C[C@H]2CN1C(=O)c1ccccc1", "Potency": "0.794 µM (active)"}
{"molecule": "CCCc1cc2c(n1Cc1cc(F)cc(F)c1)C(C)C1CN(C(=O)c3ccccc3)C(C)(C(=O)OC)C21", "note": "(stereo not given)", "Potency": "3.16 µM (active)"}
{"molecule": "COC(=O)[C@@]1(Cc2ccc(F)cc2)[C@H]2c3cc(C(=O)N4CCCC4)n(CCc4ccc(OC)c(Br)c4)c3C[C@H]2CN1C(=O)c1ccccc1", "Potency": "2.51 µM (active)"}
{"molecule": "CNC(=O)[C@H](C)[C@H]1C[C@]1(C)[C@H](NC(=O)OCc1ccccc1)c1ccccc1", "Potency": "2 µM (active)"}
{"molecule": "Cc1cc(Nc2ccc(O)cc2)ccc1N", "Potency": "15.8 µM (active)"}
{"molecule": "NC(=O)/C(=C\\c1ccncc1)c1cccc2ccccc12", "Potency": "3.16 µM (active)"}
{"molecule": "C[C@@H](C(=O)NCc1ccccn1)[C@H]1C[C@]1(C)[C@H](NC(=O)OCc1ccccc1)c1ccccc1", "Potency": "5.01 µM (active)"}
{"molecule": "COc1cc2nc(N3CC=[N+](C(=O)c4ccco4)CC3)nc(N)c2cc1OC", "activity change, negative = inhibition": 56.6}
{"molecule": "Cc1nn(C)c(Cl)c1S(=O)(=O)N[C@@H](c1ccccc1)[C@]1(C)C[C@H]1[C@@H](C)C(=O)Nc1ccc2ccccc2c1", "Potency": "1.26 µM (active)"}
{"molecule": "CCC/C=C(\\CCC)C(NP(=O)(c1ccccc1)c1ccccc1)c1ccc(-c2ccccc2)cc1", "note": "(stereo not given)", "Potency": "3.98 µM (active)"}
{"molecule": "O=c1cc(-c2ccccc2O)oc2cc(O)cc(O)c12", "Potency": "3.98 µM (active)"}
{"molecule": "Oc1ccc2cc(SSc3ccc4cc(O)ccc4c3)ccc2c1", "Potency": "15.8 µM (active)"}
